Source: PubChem
In the library only some 4.1% were active in any assay of this set; here they are far more common.
Jurkat NFkB inh – inhibitors of induced NF-kB luciferase reporter, primary screen, TCR NF-kB activation inhibitor project, cell-based, luminescence, uHTS; inhibition, % at 4 µM; hit rate 0.53% among 330,000; Jurkat, PMA/ionomycin-induced NF-kB luciferase reporter; AID 435003, 2010; in the data active = inhibition above about 50%
697 NFkB inh – inhibitors of PMA/ionomycin-induced NF-kB reporter, 697 cells, primary screen, B-cell NF-kB inhibitor project, cell-based, luminescence, uHTS; 697 B-cell NF-kB luciferase reporter, 16 h; inhibition, % at 4 µM; hit rate 0.33% among 330,000; AID 435022, 2010; in the data active = inhibition above about 35%
Mdm2-MdmX inh – inhibitors of human Mdm2-MdmX association, primary screen, cell-based, luminescence, split luciferase, SaOS-2, uHTS; SaOS-2 split-luciferase Mdm2/MdmX complementation; inhibition, % at 8 µM; hit rate 3% among 330,000; Protein Mdm4 (Homo sapiens) + E3 ubiquitin-protein ligase Mdm2 (Homo sapiens), …;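 active = inhibition of at least 50% at 8 µM in the primary screen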
Target sequence (O15151 whole entry, looked up): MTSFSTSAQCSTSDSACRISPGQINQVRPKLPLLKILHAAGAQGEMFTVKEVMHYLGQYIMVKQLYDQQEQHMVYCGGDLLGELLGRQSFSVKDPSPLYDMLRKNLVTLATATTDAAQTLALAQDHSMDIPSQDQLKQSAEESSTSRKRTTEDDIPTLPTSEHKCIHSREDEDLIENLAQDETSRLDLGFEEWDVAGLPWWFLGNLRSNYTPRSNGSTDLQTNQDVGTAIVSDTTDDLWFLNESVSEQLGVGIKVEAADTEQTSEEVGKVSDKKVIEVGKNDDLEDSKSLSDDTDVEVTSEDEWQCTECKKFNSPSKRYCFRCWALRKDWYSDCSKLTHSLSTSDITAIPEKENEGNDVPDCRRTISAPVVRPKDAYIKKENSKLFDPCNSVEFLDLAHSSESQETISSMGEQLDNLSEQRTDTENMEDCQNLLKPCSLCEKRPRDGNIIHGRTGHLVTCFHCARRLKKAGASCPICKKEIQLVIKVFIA
Target sequence (Q00987 whole entry, looked up): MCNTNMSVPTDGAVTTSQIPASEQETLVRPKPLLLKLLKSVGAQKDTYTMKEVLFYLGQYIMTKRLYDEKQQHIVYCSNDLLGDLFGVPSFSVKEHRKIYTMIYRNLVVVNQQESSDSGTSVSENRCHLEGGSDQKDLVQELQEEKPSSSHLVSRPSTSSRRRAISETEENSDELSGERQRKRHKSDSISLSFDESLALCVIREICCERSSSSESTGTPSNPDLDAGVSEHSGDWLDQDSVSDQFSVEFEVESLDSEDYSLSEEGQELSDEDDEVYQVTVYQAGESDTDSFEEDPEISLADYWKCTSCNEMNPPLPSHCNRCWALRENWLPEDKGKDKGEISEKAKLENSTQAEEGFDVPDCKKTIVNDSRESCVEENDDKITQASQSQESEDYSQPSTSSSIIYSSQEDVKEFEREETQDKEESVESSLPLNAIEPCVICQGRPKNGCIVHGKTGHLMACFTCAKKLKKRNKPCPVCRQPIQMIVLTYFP
aSyn 5UTR inh – MLPCN primary screen, SNCA 5' untranslated region. alpha-synuclein 5'UTR reporter, inhibitor activity. hit rate 0.82% among 300,000. inhibition, % (tested at 7.5 µM); in the data active = inhibition above about 60%; inconclusive = no clear call, values can overlap the other calls;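 note: H4 neuroglioblastoma cells stably carrying SNCA 5'UTR luciferase fusion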
Gli-Sufu block – Gli-Sufu pathway antagonists, primary screen, luciferase luminescence, Sufu-KO-LIGHT cells, uHTS. Sufu-KO-LIGHT fibroblasts, Gli luciferase reporter luminescence. inhibition, % at 5 µM. hit rate 0.74% among 340,000. AID 588413, 2011;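 active = inhibition above about 55%, limit read from the data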
KLF5 inhibitor – KLF5 expression inhibitors, primary screen, DLD-1 cells, luminescence. DLD-1 KLF5 promoter-luciferase reporter. hit rate 0.23% among 290,000. inhibition, % at 5 µM;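 active = inhibition above a per-plate limit of that plate's mean compound inhibition plus 3 SD, cut at about 60% in these data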;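 note: higher means less KLF5 promoter-driven luciferase light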
Mdm2-MdmX conf – Mdm2-MdmX complex disruptors, retested hits, confirmation, luminescence, single concentration. shares compounds with Mdm2-MdmX inh. Mdm2-MdmX binding, luminescent assay. inhibition, % at 8 µM. hit rate 55% among 10,000. AID 489028, 2010; in the data active = inhibition above about 40%
FLuc counter – full-length luciferase signal inhibition, confirmation, counter-screen for Mdm2/MdmX interaction inhibitor project, cell-based, single concentration, SaOS-2. shares compounds with Mdm2-MdmX inh. SaOS-2 full-length luciferase counterscreen, luminescence. inhibition, % at 8 µM. hit rate 77% among 6,200;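 active = mean inhibition at 8 µM reaching about 37%, which flags the compound as non-specific, limit read from the data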;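 note: p53-null SaOS-2 cells with luciferase driven by a doxycycline-inducible promoter; compound on cells about two nights before reading with doxycycline added after day one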
Gli antag conf – Gli-SUFU pathway antagonists, confirmation, single concentration, luciferase luminescence, Sufu-KO-LIGHT cells. inhibition, % at 5 µM. shares compounds with Gli-Sufu block. hit rate 40% among 2,500. Gli luciferase reporter;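 active = mean inhibition at 5 µM reaching about 45%, limit read from the data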
SufuKO cytotox – cytotoxicity in Sufu-KO-LIGHT cells, confirmation, cytotoxicity control for Gli-SUFU antagonist project, cell-based, ATP luminescence, single concentration | cytotoxicity, % at 5 µM | hit rate 32% among 2,500 | AID 651994, 2013 | shares compounds with Gli-Sufu block;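 active = mean cytotoxicity at 5 µM above about 25%, limit read from the data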;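 note: cells exposed to compound overnight for roughly 16 to 18 hours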
Wnt3a cs – Wnt3a reporter signal inhibition, confirmation, counter-screen for Gli-SUFU antagonist project, Wnt-LIGHT cells, luminescence, single concentration; shares compounds with Gli-Sufu block; Wnt3a-driven luciferase reporter; inhibition, % at 6.25 µM; hit rate 20% among 2,500;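 active = mean inhibition above about 25%, limit read from the data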
A number is an active result; – = inactive; ? = inconclusive; · = no result shown.

SMILES	Jurkat NFkB inh	697 NFkB inh	Mdm2-MdmX inh	aSyn 5UTR inh	Gli-Sufu block	KLF5 inhibitor	Mdm2-MdmX conf	FLuc counter	Gli antag conf	SufuKO cytotox	Wnt3a cs
COc1cc(/C=C2/NC(=O)N(CC(=O)Nc3ccc(C)cc3)C2=O)ccc1Oc1ccc([N+](=O)[O-])cn1	–	–	–	–	–	–	·	·	·	·	·
COCCn1c(C)cc(C2=NNC(=Nc3ccccc3)SC2)c1C	–	–	62.1	–	–	–	72.8	81.4	–	40.0	–
O=C(NCc1cccnc1)c1ccc(Cl)c(S(=O)(=O)Nc2ccccc2C(=O)NCc2cccnc2)c1	–	–	–	–	–	–	·	·	·	·	·
O=C1/C(=C/c2ccccc2)SC(=S)N1CCCC(=O)N1CCCCC1CCO (centres undefined)	–	–	85.1	–	59.4	–	57.1	36.7	–	–	–
Nc1cc(N)c(OCC(F)(F)F)cc1OCC(F)(F)F	–	–	77.8	–	68.0	–	–	·	–	–	–
O=C(N[C@@H]1C/C=C\C[C@@H](CC(=O)N(CCO)Cc2ccccc2)C(=O)NC[C@H](c2ccccc2)OC1=O)OCC1c2ccccc2-c2ccccc21	–	–	61.1	·	59.1	·	–	·	61.5	–	–
CN(Cc1ccco1)Cc1ccc(O)c2ncccc12	–	–	–	·	–	·	·	·	·	·	·
Cc1cccc(CSC(Nc2ccc(F)cc2)=C(C#N)C#N)c1	–	–	94.2	–	55.7	–	88.8	50.0	61.8	–	52.4
CC1CCC(C(C)C)C(OC(=O)Cn2c(-c3ccccc3)[n+](C)c3ccccc32)C1 (centres undefined)	–	–	93.1	76.9	86.9	–	94.0	37.9	89.4	38.2	38.0
Cn1c(CCC(N)=O)nnc1SCC(=O)Nc1ccccc1C(=O)NC1CC1	–	–	–	·	–	·	·	·	·	·	·
S=C(Nc1ccc2nc(-c3ccccn3)c(-c3ccccn3)nc2c1)N1CCCCC1	–	–	–	·	–	–	·	·	–	–	–
COc1ccc(NC(=O)O/N=C/c2c(C)nn(C(C)(C)C)c2C)cc1	–	–	–	–	–	–	·	·	·	·	·
Cc1cc(C(=O)CN2CCC(C)CC2)c(C)n1-c1ccccc1F	–	–	66.4	–	70.1	–	76.2	69.7	76.2	33.7	83.4
NC(=O)c1ncn([C@@H]2O[C@H](CNCc3cccc(OC4CCCC4)c3)[C@@H](O)[C@H]2O)n1	·	·	·	·	–	·	·	·	·	·	·
Cc1ccc2c(c1)CCCN2C(=O)CCc1nc2ccccc2c(=O)[nH]1	–	–	53.2	·	90.4	·	59.6	49.0	–	54.6	–
CCN(CCCNC(=O)c1cc2c(-c3cccc(OC)c3)nn(C)c2s1)Cc1ccccc1	–	–	55.1	–	58.5	–	–	·	–	–	–
O=C(NCCc1ccccc1)C1CCC(CNS(=O)(=O)c2ccccc2)CC1 (centres undefined)	–	–	–	–	–	–	·	·	–	–	–
COc1c(Cl)ccc(Cl)c1C(=O)NCc1ccco1	–	–	–	–	–	–	·	·	–	–	–
CCOc1ccc(CN(C)CC(=O)Nc2ccc3c(c2)CCC3)cc1OC	–	–	–	–	–	–	·	·	–	–	–
CCOc1ccc(CCNC(=O)CCC(=O)N2CCOc3ccccc32)cc1OCC	–	–	–	–	–	–	·	·	·	·	·
O=c1[nH]c(=O)n(Cc2ccco2)c2c1C(C(F)(F)F)(C(F)(F)F)N=C(c1ccc(F)cc1)N2	–	–	65.4	–	–	–	83.9	58.0	64.7	–	62.2
O=c1[nH]c(C2CCN(S(=O)(=O)c3ccccc3)CC2)nc2c1nnn2Cc1c(F)cccc1Cl	–	–	–	–	–	–	·	·	·	·	·
COCCNC(=O)c1noc2c1CCc1cc(OC)ccc1-2	–	–	–	–	–	–	·	·	·	·	·
Cc1cc2c(cc(C(=O)OCC(=O)NCc3cccs3)n2C(C)C)o1	–	–	63.0	–	–	–	50.4	76.8	–	55.6	–
O=C(NNc1ccccc1)/C(=C\c1cccnc1)NC(=O)c1ccccc1	–	–	–	–	–	–	·	·	·	·	·
SMILES	Jurkat NFkB inh	697 NFkB inh	Mdm2-MdmX inh	aSyn 5UTR inh	Gli-Sufu block	KLF5 inhibitor	Mdm2-MdmX conf	FLuc counter	Gli antag conf	SufuKO cytotox	Wnt3a cs
CCOC(=O)Nc1ccc(C(=O)/C=C/c2ccccc2)cc1	–	–	–	–	–	–	·	·	·	·	·
O=C(Nc1nc2ccccc2n1CCOc1ccccc1)c1ccco1	–	–	53	–	–	–	–	·	·	·	·
O=C(NC(Nc1nc2ccc([N+](=O)[O-])cc2s1)(C(F)(F)F)C(F)(F)F)c1cccnc1	–	–	100.2	?	84.2	–	94.2	–	87.0	35.5	81.3
CCOC(=O)c1cnc(-n2nc(C)cc2C)nc1Nc1ccc(OC)cc1	–	–	–	–	–	–	·	·	·	·	·
Cc1ccc(C(=O)CCNc2ccc(Br)cc2)o1	–	–	–	–	–	–	·	·	·	·	·
O=c1c(N=Nc2ccc(O)cc2)c(-c2ccccc2)[nH]n1-c1ccc([N+](=O)[O-])cc1	–	–	100.5	–	–	–	–	·	–	–	67.3
Cc1ccc(C(C#N)c2ccc3c(C(F)(F)F)cc(C(F)(F)F)nc3n2)cc1 (centres undefined)	–	–	57.7	–	–	–	–	·	58.8	–	52.0
Cc1nc2nc(C)c(NS(=O)(=O)c3ccc4c(c3)CCCC4)c(=O)n2[nH]1	–	–	–	–	–	–	·	·	·	·	·
CC(C)c1ccc(-c2nc3ccccc3s2)cc1	–	–	87.4	98.5	64.2	–	88.5	–	82.2	72.6	105.9
CC(=O)Nc1ccc(Nc2cc(C)nc3ccccc23)cc1	–	–	–	–	–	·	·	·	·	·	·
